Screening results from PubChem.
MBNL1 CUG block: MBNL1-poly(CUG) RNA binding inhibition | TR-FRET MBNL1-His/biotin-(CUG)12 binding, 665/545 ratio | Potency, µM (titrated, usually from 57.5 µM), without a hit: at the highest dose activity change, negative = inhibition, hits mostly inhibitors | actives 0.036% (n = 280,000) | Q9NR56 | AID 2675; active means well fitted inhibition curve with a large enough effect in the signal ratio, with a control signal flat, not every such curve was filed as active; inconclusive means small, poorly fitted or top-dose-only effect, or effect the other way, or a change in a side signal; inactive means no such curve, though single readings can be large or run the other way; the % refers to the signal ratio; further: potency means the concentration at half of the fitted maximal effect; on the % scale 0 is the no-effect control and ±100 the full control effect
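Inhibition of protein-RNA binding appears as loss of TR-FRET between terbium anti-His antibody on MBNL1-His and streptavidin-XL665 on biotin-(CUG)12. Activity is normalized to buffer-only and uninhibited-complex controls.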
CtBP-E1A inh: CtBP/E1A binding inhibition; actives 0.49% (n = 340,000); AlphaScreen GST-E1A/His-CtBP binding, 1536-well; stronger effect = lower value; activity change, % (no concentration beside the values); in the data active means activity change below about -65%; inconclusive means mostly about -30% to -63%; further: on the % scale 0 is the no-effect control and ±100 the full control effect
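In 5 uL wells, 23 nL compound meets equimolar GST-E1A and His-CtBP (5X stock 125 nM each) for 2 h, 37 °C. Beads (5X, 50 ug/mL) then 1 h, 37 °C, dark.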
RORg inh: blocks mouse ROR gamma transcriptional activity; Drosophila S2 Gal4-RORgamma UAS-luciferase reporter, 20 h; AID 2551; Potency, µM (top dose mostly 53.6 µM), for inactives: at the highest dose activity change, negative = inhibition, actives largely listed as inhibitors; P51450; actives 5.4% (n = 310,000); further: potency means the concentration at half of the fitted maximal effect; on the % scale 0 is the no-effect control and ±100 the full control effect; nearly all actives have a fitted effect of over 60% in size
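In this cell-based reporter format, copper sulfate (700 uM final) drives Gal4–ROR gamma fusion expression from a metallothionein promoter in Drosophila Schneider cells; compounds preincubated 1 hr, reporter read after 20 hr at ambient temperature.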
Gal4-VP16 FLuc: inhibits Gal4-VP16 luciferase reporter, ROR gamma counter-screen | Drosophila S2 Gal4-VP16 UAS-luciferase, luminescence, 20 h | actives 3.5% (n = 310,000) | Potency, µM (top dose mostly 53.6 µM), for inactives: at the top dose activity, negative = inhibition, usual class: inhibitors;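 further: Gal4-VP16 expression switched on by copper sulfate through the metallothionein promoter; potency means the concentration at half of the fitted maximal effect; on the % scale 0 is the no-effect control and ±100 the full control effect; nearly all actives have a fitted effect of over 50% in size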
Six1-Eya2 blk: blocks human Six1 binding to Eya2; AlphaScreen GST-Six1/His-Eya2 binding, biochemical; stronger effect = lower value; activity change, % (concentration not given with the values); actives 0.56% (n = 360,000); in the data active means activity change below about -65%; inconclusive means mostly about -30% to -63%; further: on the % scale 0 is the no-effect control and ±100 the full control effect
Target sequence (O00167 whole entry, looked up): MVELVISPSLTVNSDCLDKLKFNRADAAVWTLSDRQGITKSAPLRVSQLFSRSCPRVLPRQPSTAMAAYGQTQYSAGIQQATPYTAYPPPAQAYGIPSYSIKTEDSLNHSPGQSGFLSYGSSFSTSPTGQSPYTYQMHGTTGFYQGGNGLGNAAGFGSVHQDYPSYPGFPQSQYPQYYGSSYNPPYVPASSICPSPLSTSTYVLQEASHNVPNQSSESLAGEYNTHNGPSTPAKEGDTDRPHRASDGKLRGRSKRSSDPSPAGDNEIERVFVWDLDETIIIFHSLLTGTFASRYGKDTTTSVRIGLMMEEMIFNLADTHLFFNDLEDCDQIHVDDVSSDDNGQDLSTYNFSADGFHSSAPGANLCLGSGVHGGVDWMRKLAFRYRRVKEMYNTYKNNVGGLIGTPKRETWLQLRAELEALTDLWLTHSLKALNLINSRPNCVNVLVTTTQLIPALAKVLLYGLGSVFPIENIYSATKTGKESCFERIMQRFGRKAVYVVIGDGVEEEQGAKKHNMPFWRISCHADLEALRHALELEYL
Target sequence (Q15475 whole entry, looked up): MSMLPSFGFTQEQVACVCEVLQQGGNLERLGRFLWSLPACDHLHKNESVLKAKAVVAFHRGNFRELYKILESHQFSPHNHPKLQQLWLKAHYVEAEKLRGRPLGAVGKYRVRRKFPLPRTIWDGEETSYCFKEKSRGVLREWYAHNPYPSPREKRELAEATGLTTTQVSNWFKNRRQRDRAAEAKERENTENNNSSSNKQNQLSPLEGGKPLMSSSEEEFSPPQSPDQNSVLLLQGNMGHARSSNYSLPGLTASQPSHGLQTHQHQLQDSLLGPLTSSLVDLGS
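Six1/Eya2 binding was read as AlphaScreen signal after compounds were pinned into GST-Six1 plus His-tagged Eya2 (5X stock 250/500 nM) in pH 8.0 Tris/NaCl/TCEP buffer, beads added, then incubated 1 h, 37 C, dark.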
CBFb RUNX1 block: blocks binding between human CBF-beta and RUNX1; Potency, µM (doses to about 59.8 µM), inactives show at the highest dose activity, negative = inhibition, hits mostly inhibitors; AlphaScreen CBFb-His/RUNX1-biotin binding, biochemical; 230,000 tested, under 10 active; further: % of control where 0% means no effect
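Interaction loss through any mechanism counts as activity. Pre-formed complex of His-CBF-beta and biotin-RUNX1 (30 nM apiece) is incubated with compound 15 min, then with 50 ng nickel and 50 ng streptavidin beads for 90 min before AlphaScreen detection.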
* marks the source's active call; other numbers are inactive results; ? = inconclusive; . = not tested or not shown; [ ] = remark or other dose. An excerpt weighted towards active compounds, which were near 5.5% of everything screened. Unless noted, the call rests on the fitted dose curve; in most records, active means well fitted curve in the direction sought with a large enough effect; inconclusive means small, poorly fitted or top-dose-only effect, or another doubt; inactive means no such curve, though single readings can be large; an effect the other way counts as inactive or inconclusive.

SMILES	MBNL1 CUG block	CtBP-E1A inh	RORg inh	Gal4-VP16 FLuc	Six1-Eya2 blk	CBFb RUNX1 block
COc1ccc(NC2=NC(=S)N(c3ccc(C)cc3)C23CCCCC3)cc1	-9%	7	0.56µM*	-6%	10	3%
CC(C)CC(C(=O)NC(C)(C)C)N(Cc1ccccc1Cl)C(=O)c1snc(C(N)=O)c1N (centres undefined)	-3%	1	-1%	4%	-3	.
CCCC[C@@H]1C[C@H]1C(NC(=O)c1ccco1)c1ccccc1 (some centres undefined)	.	.	7%	13%	.	19%
CCOC(=O)C1=C(C)Nc2nnnn2C1c1cccc(OC)c1OC (centres undefined)	1%	-1	43%	2%	4	6%
COc1ccccc1/C=N/NC(=O)c1ccc(Br)cc1	3%	-1	13µM*	-9%	4	4%
O=C1CCCC2=C1Sc1ccc(Cl)cc1N2	?	.	11%	0%	-18	-14%
Cc1cc(C)nc(N/N=C/c2cc3c(cc2[N+](=O)[O-])OCO3)n1	.	0	31%	-2%	1	-8%
COc1ccc(C(=O)N/N=C/c2ccc3cccc(O)c3n2)cc1	?	-22	1.4µM*	4µM*	?	?
CC(C)[C@H](NC(=O)c1ccccc1)C(=O)OCC(=O)NCc1ccc2c(c1)OCO2	.	-18	.	.	24	.
COCCNc1nnc(SCC(=O)NNC(=O)c2ccccc2)s1	-3%	.	-2%	8%	0	9%
Cc1cc(SCC(=O)Nc2cccnc2Cl)nc2ccccc12	8%	5	-4%	17%	1	2%
O=C(OCCN1CCCCC1)c1cccc(Cl)c1	-5%	.	-21%	-12%	9	.
CCOc1ccccc1NC(=S)NCc1cccn1C	-9%	0	11µM*	20µM*	8	-10%
COc1cc(/C=N\NC(=O)c2sc(N)nc2C)cc(OC)c1OC	?	-84*	1%	0%	-82*	5%
CCCCC(=O)NC(c1cccc([N+](=O)[O-])c1)c1c(OC(C)=O)ccc2ccccc12 (centres undefined)	4%	-4	36%	?	-21	5%
CC(=O)OCC(=O)C1(O)CCC2C3CCC4=CC(=O)CCC4(C)C3(F)C(O)CC21C (centres undefined)	.	-3	.	.	-1	.
COc1ccc2nc(NC(=O)CSc3ccccc3)sc2c1	3%	-1	1.6µM*	-14%	-4	-1%
COc1cc(Cl)cc(/C=N\NC(=O)c2ccc3c(c2)OCO3)c1O	.	?	.	.	-88*	.
O=c1[nH]c(N/N=C/c2cc3c(cc2[N+](=O)[O-])OCO3)nc2ccccc12	13%	.	-19%	25%	4	6%
CCCCN1CN(Cc2ccco2)CNC1=S	-18%	-5	13µM*	?	11	-4%
N#Cc1cc2c([nH]c1=S)CCCCCC2	21%	9	7.1µM*	16µM*	2	2%
COc1ccc(OCC(O)CNC(=O)/C=C/c2cccc([N+](=O)[O-])c2)cc1 (centres undefined)	?	0	?	-3%	-1	5%
COC(=O)Cc1ccc(NC(=O)c2ccc(C(C)(C)C)cc2)cc1	-1%	0	1.6µM*	?	22	3%
COC(=O)c1c(C)[nH]c(C=O)c1-c1ccccc1	.	-12	6%	-11%	2	-4%
Cc1cccc(NCc2cc(Cl)cc(Cl)c2O)n1	-4%	13	?	-17%	-17	-1%
SMILES	MBNL1 CUG block	CtBP-E1A inh	RORg inh	Gal4-VP16 FLuc	Six1-Eya2 blk	CBFb RUNX1 block
Cn1c(-c2ccccc2Br)n[nH]c1=S	.	-1	.	.	0	.
CCN(c1ccccc1)S(=O)(=O)c1ccc(C(=O)Nc2nnc(C3CC3)o2)cc1	3%	-24	0.25µM*	0.56µM*	-6	-21%
CC1(C(=O)NCc2ccccc2)CSCC(=O)N1CCOc1ccccc1 (centres undefined)	.	7	.	.	3	.
CCOC(=O)C1=C(c2ccccc2)NC(=S)NC1c1cccc([N+](=O)[O-])c1 (centres undefined)	-4%	0	?	?	-7	-6%
O=C(C1CCC1)N1CCN(c2ccc(C(F)(F)F)cc2[N+](=O)[O-])CC1	-3%	-6	7.1µM*	4µM*	-10	.
Cc1ccc(-c2nc(P(=O)(c3ccccc3)c3ccccc3)c(N3CCOCC3)o2)cc1	24%	-14	3.5µM*	16µM*	-9	0%
O=C(CCCn1c(=S)[nH]c2ccsc2c1=O)Nc1ccc2c(c1)OCCO2	-3%	5	11µM*	?	-13	-2%
Cc1cc(SCC(=O)NCCC2=CCCCC2)nc2ccccc12	-17%	-9	?	6.3µM*	16	-4%
O=C(/C=C/c1ccco1)NC(=S)Nc1nc(-c2ccc3ccccc3c2)cs1	2%	-2	7.9µM*	?	-6	-9%
CCCCC(=O)NC(c1ccc(C(C)C)cc1)c1ccc2cccnc2c1O (centres undefined)	4%	-22	2.5µM*	2.8µM*	-24	.
Cn1ccnc1SCc1cn2cc(Br)ccc2n1	-4%	2	11µM*	10µM*	-4	5%
O=C(Nc1cccc(C(F)(F)F)c1)Nc1cc(Cl)ccc1C(=O)O	.	.	27%	-5%	.	13%
CC(C)Oc1ccccc1C1CC(=O)Nc2cc3c(cc21)OCO3 (centres undefined)	5%	?	?	13µM*	-23	-6%
COc1cc(OC)cc(C(=O)Nc2ccc3nc4n(c(=O)c3c2)CCCCC4)c1	-6%	-23	17%	-11%	-12	.
CCCCCCC1(C)NC(=S)N(c2ccccc2)N1 (centres undefined)	-4%	6	7.1µM*	-3%	4	7%
CC1(C)CC(=O)C(C=Nc2ccc(N)cc2)=C(O)C1	.	-3	-8%	?	-8	-20%
Cc1nn(C)cc1S(=O)(=O)N1CCN(c2ccccc2F)CC1	-1%	7	5%	1%	8	.
COc1c(C)cc(Br)cc1C(=O)NC(=S)NCc1ccco1	-6%	15	11µM*	?	7	.
